The values that follow come from the supplement of paper PMC9446081.

The whole screen tested about 39,000 compounds, of which about 220 (0.56%) showed activity. The sample as a whole holds a higher share of actives than the screen did.
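Further: Wild-type cells incubated without shaking, value is the mean of two biological replicates.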

This assay has as its system Escherichia coli K-12 BW25113. The experiment in a line: relative growth (OD600 normalised to plate interquartile mean) (fraction); higher = less growth inhibition, active = 0.2 or less. The following applies: 50 µM; LB; incubation time: overnight (16-24 h).
`CCc1nc2ccc(C(=O)Nc3cccc(OC)c3)cn2c1N(CC)Cc1cccc(Br)c1`: the relative growth is 1.01 (inactive).

Consider `CC(C)CCCC(=O)N[C@@H](CCNCS(=O)(=O)O)C(=O)N[C@H](C(=O)N[C@@H](CCNCS(=O)(=O)O)C(=O)N[C@H]1CCNC(=O)[C@H]([C@@H](C)O)NC(=O)[C@H](CCNCS(=O)(=O)O)NC(=O)[C@H](CCNCS(=O)(=O)O)NC(=O)[C@H](CC(C)C)NC(=O)[C@H](CC(C)C)NC(=O)[C@H](CCNCS(=O)(=O)O)NC1=O)[C@@H](C)O`, for which the relative growth was 0.0299 (active).

In the case of `C[C@H]1CN([C@@H](C)CO)C(=O)Cc2cc(NC(=O)NC3CCCCC3)ccc2O[C@H]1CN(C)Cc1ccc(Oc2ccccc2)cc1`, the relative growth was 1.03 (inactive).

On to `CN(C)CC(=O)N[C@@H]1C=C[C@H](CC(=O)O)O[C@H]1CO`, for which the relative growth is 0.997 (inactive).

As to `CN[C@H]1[C@@H](O[C@H]2[C@@H](O[C@H]3[C@@H](O)[C@@H](O)[C@@H](NC(=N)N)[C@@H](O)[C@@H]3NC(=N)N)O[C@@H](C)[C@@]2(O)C=O)O[C@@H](CO)[C@@H](O)[C@@H]1O.CN[C@H]1[C@@H](O[C@H]2[C@@H](O[C@H]3[C@@H](O)[C@@H](O)[C@@H](NC(=N)N)[C@@H](O)[C@@H]3NC(=N)N)O[C@@H](C)[C@@]2(O)C=O)O[C@@H](CO)[C@@H](O)[C@@H]1O.O=S(=O)(O)O.O=S(=O)(O)O.O=S(=O)(O)O`, the relative growth was 0.372 (inactive).

For `O=C(O)CCC(=O)N1CC(=O)Nc2ccccc21`, the relative growth is 0.964 (inactive).

As to `CC[C@H]1OC(=O)C[C@@H](O)[C@H](C)[C@@H](O[C@@H]2O[C@H](C)[C@@H](O[C@H]3C[C@@](C)(O)[C@@H](O)[C@H](C)O3)[C@H](N(C)C)[C@H]2O)[C@@H](CC=O)C[C@@H](C)C(=O)/C=C/C(C)=C/[C@@H]1CO[C@@H]1O[C@H](C)[C@@H](O)[C@@H](OC)[C@H]1OC`, the relative growth is 0.971 (inactive).

`C[C@@H]1CN([C@@H](C)CO)C(=O)c2cc(NS(=O)(=O)c3ccc(Cl)cc3)ccc2O[C@@H](C)CCCCO[C@H]1CN(C)Cc1ccncc1`: the relative growth is 1.01 (inactive).

Take `CC[C@H]1OC(=O)[C@H](C)[C@@H](O[C@H]2C[C@@](C)(OC)[C@@H](O)[C@H](C)O2)[C@H](C)[C@@H](O[C@@H]2O[C@H](C)C[C@H](N(C)C)[C@H]2O)[C@](C)(O)C[C@@H](C)C(=O)[C@H](C)[C@@H](O)[C@]1(C)O`: the relative growth was 0.0484 (active).

Regarding `C/C(=C\C(=O)OCCCCCCCCC(=O)O)C[C@@H]1OC[C@H](C[C@@H]2O[C@H]2[C@@H](C)[C@H](C)O)[C@@H](O)[C@H]1O`, the relative growth is 0.166 (active).

`CN[C@@H]1[C@@H](O[C@H]2O[C@H](CO)[C@@H](N)[C@H](O)[C@H]2O)O[C@H]2C[C@@H](N)[C@H](O[C@H]3[C@H](O)[C@@H](O)[C@H](N)C[C@@H]3N)O[C@@H]2[C@@H]1O`: the relative growth was 0.978 (inactive).

For `CCC1OC(=O)C(C)C(OC2CC(C)(OC)C(O)C(C)O2)C(C)C(OC2OC(C)CC(N(C)C)C2O)C(C)(O)CC(C)C(=NOCOCCOC)C(C)C(O)C1(C)O` (stereo not given), the relative growth is 0.613 (inactive).

In the case of `C[C@H](CO)N1C[C@H](C)[C@@H](CN(C)Cc2ccc(C(=O)O)cc2)OCCCC[C@H](C)Oc2ccc(NS(=O)(=O)c3ccc(F)cc3)cc2C1=O`, the relative growth is 0.967 (inactive).

With `C[C@H](CCC(=O)NCCS(=O)(=O)O)[C@H]1CC[C@H]2[C@@H]3[C@H](O)C[C@@H]4C[C@H](O)CC[C@]4(C)[C@H]3C[C@H](O)[C@]12C`, the relative growth was 1.01 (inactive).

Turning to `O=C(CCCCCC(=O)N/N=C/[C@H](O)[C@@H](O)[C@H](O[C@@H]1O[C@H](CO)[C@H](O)[C@H](O)[C@H]1O)[C@H](O)CO)NO`, the relative growth is 1.01 (inactive).

Consider `Nc1c2c(nc3ccccc13)CCCC2`, for which the relative growth is 0.985 (inactive).

As to `COC12C(COC(N)=O)C3=C(C(=O)C(C)=C(N)C3=O)N1CC1NC12` (stereo not given), the relative growth is 0.0503 (active).

Turning to `CN[C@@H]1[C@H](O[C@H]2[C@H](O[C@H]3[C@H](O)[C@@H](O)[C@H](NC(=N)N)[C@@H](O)[C@@H]3NC(=N)N)O[C@@H](C)[C@]2(O)C=O)O[C@@H](CO)[C@H](O)[C@H]1O`, the relative growth is 0.888 (inactive).

As for `Cc1ccc(S(=O)(=O)Nc2ccc3c(c2)C(=O)N([C@H](C)CO)C[C@@H](C)[C@@H](CN(C)C(=O)c2ccccc2)OCCCC[C@H](C)O3)cc1`, the relative growth is 1.01 (inactive).

As for `COc1ccc(S(=O)(=O)Nc2ccc3c(c2)C(=O)N([C@@H](C)CO)C[C@@H](C)[C@@H](CN(C)S(=O)(=O)c2cn(C)cn2)O3)cc1`, the relative growth was 0.994 (inactive).

In the case of `CCCN1C[C@H](C)[C@@H](O)[C@](C)(O)[C@@H](CC)OC(=O)[C@H](C)[C@@H](O[C@H]2C[C@@](C)(OC)[C@@H](O)[C@H](C)O2)[C@H](C)[C@@H](O[C@@H]2O[C@H](C)C[C@H](N(C)C)[C@H]2O)[C@](C)(O)C[C@H]1C`, the relative growth is 0.116 (active).

Take `CCCCCCCCCCCCCCCCCCCC(=O)N[C@H]1CC[C@@]2(C)[C@@H](C1)C[C@@H](O)[C@@H]1[C@@H]2C[C@H](O)[C@]2(C)[C@@H]([C@H](C)CCC(=O)O)CC[C@@H]12`: the relative growth is 1.02 (inactive).

Regarding `NC[C@H]1O[C@H](O[C@H]2[C@@H](O[C@@H]3O[C@H](CO)[C@@H](O)[C@H]3O)[C@@H](O)[C@H](N)C[C@@H]2N)[C@H](N)[C@@H](O)[C@@H]1O`, the relative growth is 0.981 (inactive).

Take `CCOC(=O)CCC(=O)O[C@H]1[C@H](O[C@@H]2[C@@H](C)[C@H](O[C@H]3C[C@@](C)(OC)[C@@H](O)[C@H](C)O3)[C@@H](C)C(=O)O[C@H](CC)[C@@](C)(O)[C@H](O)[C@@H](C)C(=O)[C@H](C)C[C@@]2(C)O)O[C@H](C)C[C@@H]1N(C)C`: the relative growth was 0.0544 (active).

`NCC[C@H](O)C(=O)N[C@@H]1C[C@H](N)[C@@H](O[C@H]2O[C@H](CN)[C@@H](O)[C@H](O)[C@H]2O)[C@H](O)[C@H]1O[C@H]1O[C@H](CO)[C@@H](O)[C@H](N)[C@H]1O`: the relative growth is 0.0379 (active).

As to `CCC(=O)OC1C(OC2C(C)C(OC3CC(C)(OC)C(O)C(C)O3)C(C)C(=O)OC(CC)C(C)(O)C(O)C(C)C(=O)C(C)CC2(C)O)OC(C)CC1N(C)C.CCCCCCCCCCCCOS(=O)(=O)O` (stereo not given), the relative growth is 0.953 (inactive).

For the molecule `C[C@@H]1CCCCO[C@@H](CN(C)C(=O)C2CCCCC2)[C@H](C)CN([C@H](C)CO)C(=O)c2cc(NS(=O)(=O)c3ccccc3)ccc2O1`, the relative growth was 0.989 (inactive).

`Cc1noc(C)c1S(=O)(=O)Nc1ccc2c(c1)C(=O)N([C@H](C)CO)C[C@H](C)[C@H](CN(C)Cc1ccncc1)O2`: the relative growth was 0.999 (inactive).

Turning to `NCC[C@@H]1CC[C@H](NC(=O)C2CC2)[C@H](CO)O1`, the relative growth is 0.995 (inactive).

For `O=P(O)(O)CN(CCN(CP(=O)(O)O)CP(=O)(O)O)CP(=O)(O)O`, the relative growth is 0.926 (inactive).
